Data taken from PubChem BioAssay (EPA / NIEHS).
“And” between values parts separate entries of the source, which are not always exact repeats. Identical values can stand only once. The source made the active and inactive calls. The calls were made as follows: active = hit-call score of the fitted dose curve at least 0.9, where 1 is the maximum; inactive = score below 0.9.

experiment: ATG_PBREM_CIS: Attagene CIS-FACTORIAL HepG2 Assay for human Phenobarbital-responsive Enhancer Module (PBREM) (AID 2282955); settings: HepG2 PBREM cis-reporter, Attagene multiplexed transcription; actives raise or lower the signal
Description: ATG_CIS is a cell-based, multiplexed-readout assay that uses HepG2, a human liver cell line, with measurements taken at 24 hours after chemical dosing in a 24-well plate.ATG_PBREM_CIS is one of 52 assay component(s) measured or calculated from the ATG_CIS assay. It is designed to make measurements of mRNA induction, a form of inducible reporter, as detected with fluorescence intensity signals by Reverse transcription polymerase chain reaction (RT-PCR) and Capillary electrophoresis technology.Data from the assay component ATG_PBREM_CIS was analyzed into 1 assay endpoint. This assay endpoint, ATG_PBREM_CIS, was analyzed with bidirectional fitting relative to DMSO as the negative control and baseline of activity. Using a type of inducible reporter, measures of mRNA for gain or loss-of-signal activity can be used to understand the reporter gene at the transcription factor-level as they relate to the gene NR1I3. Furthermore, this assay endpoint can be referred to as a primary readout, because this assay has produced multiple assay endpoints where this one serves a reporter gene function. To generalize the intended target to other relatable targets, this assay endpoint is annotated to the nuclear receptor intended target family, where the subfamily is non-steroidal.
Human liver HepG2 cells are transiently transfected with multiple reporter transcription units (MRTUs) in 6-well plates using FuGene 6 reagent (Roche; 3 ml FuGene/1 mg DNA). The MRTU constructs are regulated by a cis-regulating element (promoter). […] A major difference between the CIS and TRANS system is that in CIS activities of endogenous TFs are measured, whereas the TRANS assay evaluates changes in activities of exogenous, chimeric NR-Gal4 proteins. […] At the end of 24 hour incubation, total RNA was isolated using TriZol reagent (Invitrogen). The isolated RNA is then reverse-transcribed using oligo(dT) primer and Mo-MLV reverse transcriptase (Invitrogen) with DNAse I (Ambion) treatment for 30 min. The one-tenth of the produced cDNA was amplified by PCR using Taq DNA polymerase (Invitrogen) and two reporter sequence-specific primers. The PCR products were fluorescently labeled by primer extension with 6-arboxyfluorescein (6-FAM) 5'-labeled reporter sequence-specific primer (2 min at 95 C, 20 s at 68 C and 10 min at 72 C) and these products were digested with 5U of HpaI (New England Biolabs) for 2h at 37 C. The fragments were purified using Qiaquick PCR columns (Qiagen), analyzed on an ABI 3130xL genetic analyzer (Applied Biosystems) with peak positions identified by using a set of X-rhodamine (ROX)-labeled MapMarker1000 molecular weight standards (BioVentures). The raw capillary electrophoresis data was processed using Attagraph software (Attagene).

SMILES	outcome	AC50
O=C1CCCO1	inactive	
C[C@]12C=CC3=C4CCC(=O)C=C4CC[C@H]3[C@@H]1CC[C@@H]2O	inactive	
CN(C)[C@@H]1C(=O)C(C(N)=O)=C(O)[C@@]2(O)C(=O)C3=C(O)c4c(O)cccc4[C@@](C)(O)[C@H]3C[C@@H]12	inactive	
CS(=O)(=O)NC(=O)c1cc(Oc2ccc(C(F)(F)F)cc2Cl)ccc1[N+](=O)[O-]	inactive	
Nc1ccc(Oc2ccc(N)cc2)cc1	inactive	
OCCCl	inactive	
OCCCBr	inactive	
CCCCC(CC)COC(=O)c1ccc(C(=O)OCC(CC)CCCC)c(C(=O)OCC(CC)CCCC)c1 (stereo not given)	inactive	
CCN(CC)CCO	inactive	
CO[C@@H]1[C@H](OC(=O)NC(=O)CCl)CC[C@]2(CO2)[C@H]1[C@@]1(C)O[C@@H]1CC=C(C)C	inactive	
CCOc1cccc(C2(N3CCN(c4ccccc4)CC3)CCC(C)CC2)c1 (stereo not given)	inactive	
ClC1=C(Cl)C2(Cl)C3C(Cl)C=CC3C1(Cl)C2(Cl)Cl (stereo not given)	inactive	
Nc1ccc(N=Nc2ccccc2)cc1		67.3 µM (active)
O=[N+]([O-])c1ccc(Oc2ccc(Cl)cc2Cl)cc1		22.5 µM (active)
CC(C)(C)OOC(=O)c1ccccc1	inactive	
Nc1ccc(Cc2ccc(N)cc2)cc1	inactive	
CCC12COCN1COC2	inactive	
CC(O)CCO (stereo not given)	inactive	
Cc1ccc(N)cc1	inactive	
Nc1ccc([N+](=O)[O-])cc1	inactive	

SMILES	outcome	AC50
CC(C)(OOC(C)(C)c1ccccc1)c1ccccc1		25.3 µM (active)
O=C(O)C1C2CCC(O2)C1C(=O)O (stereo not given)		160 µM (active)
CCC(C)c1ccc(O)cc1 (stereo not given)	inactive	
c1ccc2c(c1)-c1cccc3cccc-2c13	inactive	
CN(C)C(=O)Nc1ccc(Cl)cc1	inactive	
Cn1cc(-c2ccccc2)c(=O)c(-c2cccc(C(F)(F)F)c2)c1	inactive	
CCNS(=O)(=O)C(F)(F)C(F)(F)C(F)(F)C(F)(F)C(F)(F)C(F)(F)C(F)(F)C(F)(F)F		96.5 µM (active) and 61.9 µM (active) and 34.7 µM (active)
c1ccc2c(c1)oc1ccccc12	inactive	
Nc1ccc(Cl)cc1N	inactive	
C=CCc1ccc2c(c1)OCO2	inactive	
Cc1ccc(N=C=O)cc1N=C=O	inactive	
c1ccc(N=Nc2ccccc2)cc1	inactive	
Clc1ccc(C(c2ccc(Cl)cc2)C(Cl)Cl)cc1		56.8 µM (active)
CC(C)N(Cc1ccccc1)C(=O)C(C)(C)C	inactive	
O=P(OCCCl)(OCCCl)OCCCl	inactive	
Cc1ccc([N+](=O)[O-])cc1	inactive	
CC(C)(O)c1cnn2c(-c3ccc(F)c(-c4c(F)cccc4C#N)c3)cnc2n1		0.785 µM (active)
OCCOCCO	inactive	
CCCCCCCCOC(=O)c1ccc(C(=O)OCCCCCCCC)c(C(=O)OCCCCCCCC)c1	inactive	
[As]#[In]	inactive	
